Screens from PubChem.
Compounds with a hit are over-represented: about 3% of the library has one in this group of screens.
KKLEB cytotox – reduces viability of KKLEB cystic fibrosis airway cells | KKLEB CF airway cells viability, ATPlite luminescence, overnight; active compounds read low; cells stimulated with P. aeruginosa culture filtrate | activity change (cytotoxicity), % at 5 µM | 0.36% of 360,000 active | AID 602141;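 active = corrected activity change at or below -50% at 5 µM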
CF NFkB block – cystic fibrosis NF-kB activation inhibition; 0.86% of 360,000 active; inhibition, % at 5 µM; KKLEB NF-kB-GFP reporter, PAF-induced, GFP fluorescence overnight;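 active = at least 50% inhibition at 5 µM, scaled per plate between neutral and stimulator controls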;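 also: PAF is a Pseudomonas aeruginosa culture filtrate used as stimulus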
EBV LMP1 NFkB – inhibitors of Epstein-Barr LMP1-induced NF-kappaB reporter | LMP1-induced NF-kappaB luciferase reporter cells, luminescence | inhibition, % at 12.5 µM | 0.69% of 350,000 active; in the data active = inhibition above about 41%; inconclusive = no clear call, values can overlap the other calls
HIF-2a block – blocks HIF-2a reporter activity | 786-0 RCC cells HIF-2a reporter, luciferase luminescence, overnight | 0.72% of 360,000 active | AID 624352 | inhibition, % at 18.8 µM;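 active = inhibition of the luminescence signal of 40% or more relative to plate controls, in a single-dose primary screen at 18.75 µM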
Peg3 promoter – Peg3 promoter activity inhibition | HeLa PEG-Prom luciferase reporter, luminescence, overnight | inhibition, % at 20 µM | 1.7% of 360,000 active | AID 588405;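 active = inhibition of at least 50% at 20 µM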
MITF TRPM1 inh – reduces MITF-dependent TRPM1 promoter luciferase signal; SK-MEL-5 TRPM1 promoter luciferase, 24 h; inhibition, % at 12.5 µM; 0.83% of 330,000 active;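 active = mean inhibition across replicates of 60% or more, whatever share of single replicates reaches that level; inconclusive = some that reach 60%, reason not given; inactive = mean inhibition across replicates below 60%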
Mdm2 MdmX conf – Mdm2/MdmX (human) interaction inhibition, confirmed; shares compounds with HIF-2a block; SaOS-2 split-luciferase Mdm2/MdmX complementation, luminescence; inhibition, % at 8 µM; 99% of 740 active; AID 504601;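 active = mean inhibition of the luminescence signal across two replicates at or above 26 percent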
HIF-2a conf – HIF-2a inhibition, single concentration confirmation | AID 651580 | 786-0 RCC cells, HIF-2a luciferase reporter luminescence, overnight | 56% of 1,800 active | inhibition, % at 18.8 µM | shares compounds with HIF-2a block;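 active = mean inhibition across four replicates of at least 40 percent at the single tested concentration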
HIF-1a cs – inhibits HIF-1a reporter, a counter-screen for HIF-2a inhibitors | shares compounds with HIF-2a block | 72% of 1,800 active | MiaPaCa-2 HIF-1a luciferase reporter, desferoxamine, overnight | inhibition, % at 18.8 µM;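 active = mean inhibition of the reporter signal across four replicates at the single tested dose of 50% or more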
Large screens that a line does not name were inactive (follow-up assays come after a bar, where shown).

O=c1c(Br)c(Br)cnn1-c1ccccc1	KKLEB cytotox -85, CF NFkB block 90, HIF-2a block 96, Peg3 promoter 108, MITF TRPM1 inh 92 | HIF-2a conf 99 | HIF-1a cs 107
CCCCC(=O)N(C)c1c(C)nc2ccc(C(=O)NCCN(C)C)cn12	none (no result: EBV LMP1 NFkB, MITF TRPM1 inh)
Cc1c(CCC(=O)N2CCC(C(=O)NCCCCCC(=O)O)CC2)c(=O)oc2cc3oc4c(c3cc12)CCCC4	none
CCCn1c(CC)nc([N+](=O)[O-])c1S(=O)(=O)c1ccccc1	CF NFkB block 52.0, HIF-2a block 45.9, MITF TRPM1 inh inconclusive | HIF-2a conf inactive | HIF-1a cs inactive
CC(C)(C)c1ccc(C(=O)NNC(=O)c2cccc(Br)c2)cc1	none
O=[N+]([O-])c1ccc(S(=O)(=O)CC(CN2CCCCC2)N2CCCCC2)cc1 (configuration not stated)	CF NFkB block 81, Peg3 promoter 108, MITF TRPM1 inh 81 | Mdm2 MdmX conf 103
Cc1ccc(CCN2CC(C(=O)NC3CCC(C)CC3)CC2=O)cc1 (configuration not stated)	none (no result: MITF TRPM1 inh)
Cc1ccc(-n2nc3c(N4CCC(C(=O)NCCc5ccco5)CC4)nnc(C)c3c2C)cc1	none
NCCCn1cnc2ccccc21	HIF-2a block 47.5 | HIF-2a conf inactive | HIF-1a cs inactive
Cc1ccc(/C=N/Nc2nncc(-c3ccccc3)n2)o1	none
Cc1ccc(-c2nc(NC(=O)c3nn(C)cc3[N+](=O)[O-])sc2C)cc1C	HIF-2a block 65.8, Peg3 promoter 109.0, MITF TRPM1 inh 79.2 | Mdm2 MdmX conf 100.2 | HIF-2a conf inactive | HIF-1a cs 104.8
N#CC1c2ccccc2C=CN1C(=O)N(c1ccccc1)c1ccccc1 (configuration not stated)	HIF-2a block 77.4 | HIF-2a conf inactive | HIF-1a cs 107.9
COc1ccc(CCNC(=O)c2ccc(CSc3ccc(Cl)cc3)o2)cc1OC	none (no result: KKLEB cytotox, CF NFkB block, EBV LMP1 NFkB, Peg3 promoter, MITF TRPM1 inh)
Cc1ccc(NC(=O)CCC(=O)N/N=C/c2coc3ccccc3c2=O)cc1	HIF-2a block 53 | HIF-2a conf inactive | HIF-1a cs inactive
Cc1ccc(C)c(S(=O)(=O)ON2C(=O)c3ccccc3C2=O)c1	HIF-2a block 68, Peg3 promoter 56 | HIF-2a conf 57 | HIF-1a cs inactive
Cc1c(C(=O)NCc2cccs2)sc(=O)n1Cc1ccc(S(C)(=O)=O)cc1	none (no result: EBV LMP1 NFkB, MITF TRPM1 inh)
COc1ccc(Cl)cc1CC1(C)C(=O)Nc2c(Cl)cccc21 (configuration not stated)	none (no result: EBV LMP1 NFkB, MITF TRPM1 inh)
OC(Cc1ccccc1Br)c1ncc(-c2cccc(C(F)(F)F)c2)[nH]1 (configuration not stated)	none (no result: EBV LMP1 NFkB, MITF TRPM1 inh)
CCOc1ccc2nc(C)cc(Nc3ccc4c(c3)OCCO4)c2c1	HIF-2a block 45.4, Peg3 promoter 87.6 | HIF-2a conf inactive | HIF-1a cs inactive
CC(C)C(=O)N1CCC1(C)C(=O)NCc1ccc(C(C)(C)C)cc1 (configuration not stated)	none (no result: EBV LMP1 NFkB, MITF TRPM1 inh)
COC(=O)c1c(NC(=O)c2nc3ccccc3s2)sc2c1CC(C)(C)NC2(C)C	Peg3 promoter 104, MITF TRPM1 inh 77 | Mdm2 MdmX conf 93
CC(c1nc2ccccc2[nH]1)N(C(=O)Cc1csc2ccccc12)c1cccnc1 (configuration not stated)	none (no result: EBV LMP1 NFkB, MITF TRPM1 inh)
O=C(Cc1coc2cc3c(cc12)CCC3)OCC(=O)N1CCCC1=O	HIF-2a block 80 | HIF-2a conf 77 | HIF-1a cs 83
CN(C(=O)c1cccc(NC(=O)Cc2cccc(NC(=O)C3CCCN(C(=O)C4CCC4)C3)c2)c1)C1CCC1 (configuration not stated)	none
COc1cc(/C=C/c2cc(C(F)(F)F)[nH]c(=O)n2)cc(OC)c1OC	HIF-2a block 40 | HIF-2a conf inactive | HIF-1a cs inactive
CCCCCCCCCCn1ccc(=N)cc1	MITF TRPM1 inh 77 | Mdm2 MdmX conf 98
C=C1C(=O)C23CCC4C(C)(C(=O)OC)CCCC4(C)C2CCC1(O)C3 (configuration not stated)	KKLEB cytotox -102, CF NFkB block 101, EBV LMP1 NFkB 62, HIF-2a block 91, Peg3 promoter 101, MITF TRPM1 inh 117 | HIF-2a conf 99 | HIF-1a cs 103
C#CCn1c(S(=O)(=O)Cc2ccc(C)cc2)nc(-c2ccccc2)c1-c1ccccc1	none | Mdm2 MdmX conf 100
COc1ccc2cc1Oc1ccc(cc1)C[C@H]1c3cc(c(OC)cc3CCN1C)Oc1c(OC)c(OC)cc3c1[C@@H](C2)N(C)CC3	Peg3 promoter 52 | Mdm2 MdmX conf 100
CC12CCC=CC1=C(C=O)C1C2CCC2(C)C(O)CCC12 (configuration not stated)	none
CCCc1ccc(Oc2coc3cc(OCC(=O)Nc4ccccc4C)ccc3c2=O)cc1	none
CC(C)Cc1nc2oc3c(Cl)ncnc3c2c2c1CCC2	HIF-2a block 67, Peg3 promoter 106, MITF TRPM1 inh inconclusive | Mdm2 MdmX conf 103 | HIF-2a conf 49 | HIF-1a cs 108
COc1ccc(/C=N/Nc2cc(C)nc3ccc(Br)cc23)cc1	HIF-2a block 46, Peg3 promoter 101, MITF TRPM1 inh 99 | HIF-2a conf inactive | HIF-1a cs 106
NS(=O)(=O)c1ccc(S(=O)(=O)N2CCCC(c3ccccc3)C2)cc1 (configuration not stated)	none (no result: MITF TRPM1 inh)
N#CC1=C(N)N2C(=C(C#N)C1c1ccc(Br)cc1)Nc1ccccc12 (configuration not stated)	none (no result: KKLEB cytotox, CF NFkB block, EBV LMP1 NFkB, HIF-2a block, Peg3 promoter, MITF TRPM1 inh) | Mdm2 MdmX conf 101
Cc1ccc(-c2cc3nc(NCCc4ccncc4)n(C)c(=O)c3s2)cc1	none (no result: EBV LMP1 NFkB, MITF TRPM1 inh)
Cc1c(CCC(=O)O)c(=O)oc2cc3oc4c(c3cc12)CCCC4	HIF-2a block 74 | HIF-2a conf 83 | HIF-1a cs inactive
Cn1c(=S)n(C)c2ccccc21	HIF-2a block 55 | HIF-2a conf inactive | HIF-1a cs inactive
COc1ccc(-n2nc3c(N4CCC(C(=O)NCc5ccccc5C)CC4)nnc(C)c3c2C)cc1	HIF-2a block 91, Peg3 promoter 104, MITF TRPM1 inh 85 | Mdm2 MdmX conf 103 | HIF-2a conf 65 | HIF-1a cs 96
O=C1NC2c3c(I)sc(I)c3C(=O)C2O1 (configuration not stated)	HIF-2a block 53, Peg3 promoter 106 | HIF-2a conf inactive | HIF-1a cs inactive
O=C(Nc1ccccc1N1CCCC1)c1ccc([N+](=O)[O-])o1	none
